According to PubChem BioAssay (NCATS):
Records with an inconclusive call do not appear. Where a call stands in place of a potency, no number is given. Calls of active or inactive are those of the source. Calls follow the shape of the dose curve; as a rule, active = well fitted cell-killing curve with a large enough effect; inconclusive = small, poorly fitted or top-dose-only effect; inactive = no such curve, though single readings can be large or run the other way.

Assay: qHTS of pediatric cancer cell lines to identify multiple opportunities for drug repurposing: Primary screen for SJ-GBM2 cells (AID 1347091)
Conditions: SJ-GBM2 viability, CellTiter-Glo luminescence, 48 h; series mostly up to 46 µM
Outline: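 Cell viability, CellTiter-Glo luminescence; 500-1,000 cells/well, 8- or 11-point titration, 48 h compound exposure at 37 degrees C, 5% CO2. Controls: DMSO neutral, bortezomib 2.3 µM final as positive.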
Potency is read from the fitted curve at half-maximal effect.

Compound | Potency
CC(C)[N+](C)(C)CC(O)COc1cccc2ccccc12 (configuration not stated) | inactive
C/C=C/C=N/NC(=O)c1ccncc1 | inactive
OC[C@H]1O[C@@H]2O[C@H]3[C@H](O)[C@@H](O)[C@@H](O[C@H]4[C@H](O)[C@@H](O)[C@@H](O[C@H]5[C@H](O)[C@@H](O)[C@@H](O[C@H]6[C@H](O)[C@@H](O)[C@@H](O[C@H]7[C@H](O)[C@@H](O)[C@@H](O[C@H]8[C@H](O)[C@@H](O)[C@@H](O[C@H]1[C@H](O)[C@H]2O)O[C@@H]8CO)O[C@@H]7CO)O[C@@H]6CO)O[C@@H]5CO)O[C@@H]4CO)O[C@@H]3CO | inactive
Nc1ccc(C(=O)NCC(=O)O)cc1 | inactive
Cc1ncc(CO)c(C=O)c1O | inactive
CC(C)[C@@H]1CC[C@@H](C)CC1=O | inactive
O=C(O)C(Cc1cc(I)c(O)c(I)c1)c1ccccc1 (configuration not stated) | inactive
C[N+]1(CC2COC(c3ccccc3)(C3CCCCC3)O2)CCCCC1 (configuration not stated) | inactive
NC1CCN(c2nc3c(cc2F)c(=O)c(C(=O)O)cn3-c2ccc(F)cc2F)C1 (configuration not stated) | inactive
CC(=C(CCOC(=O)C(C)C)SSC(CCOC(=O)C(C)C)=C(C)N(C=O)Cc1cnc(C)nc1N)N(C=O)Cc1cnc(C)nc1N | inactive
CCN1CCN(C(=O)N[C@@H](C(=O)N[C@@H]2C(=O)N3C(C(=O)O)=C(CSc4nnnn4C)CS[C@H]23)c2ccc(O)cc2)C(=O)C1=O | inactive
CC(=O)OCC1=C(C(=O)O)N2C(=O)[C@@H](NC(=O)CSc3ccncc3)[C@H]2SC1 | inactive
CC(=O)Nc1ccc(OCC(O)CNC(C)C)cc1 (configuration not stated) | inactive
OCCOCCN1CCN(C2=Nc3ccccc3Sc3ccccc32)CC1 | inactive
N[C@H](C(=O)O)[C@@H](O)c1ccc(O)c(O)c1 | inactive
CCOC(=O)c1c(N)sc2c1CCN(Cc1ccccc1)C2 | inactive
Oc1c(Cl)cc(Cl)c(Cl)c1Cc1c(O)c(Cl)cc(Cl)c1Cl | 4.22 µM (active)
C=C[C@@]1(C)CC(=O)[C@]2(O)[C@@]3(C)[C@@H](O)CCC(C)(C)[C@@H]3[C@H](O)[C@H](OC(C)=O)[C@@]2(C)O1 | inactive
CC(C)(C)CC(C)(C)c1ccc(O)c(-n2nc3ccccc3n2)c1 | inactive
CN(C)C(=O)Nc1ccc(Cl)c(Cl)c1 | inactive
O=C(O)CCC(=O)Nc1ccc(S(=O)(=O)Nc2nccs2)cc1 | inactive
CNCCc1ccccn1 | inactive
